Source: PubChem BioAssay (NCATS)
Results filed as inconclusive are left out. Activity calls are given as the source filed them. Unless noted, calls come from the whole dose curve.

Experiments:
[1] = target: Estrogen receptor (Homo sapiens) (UniProt P03372); experiment: qHTS assay for small molecule antagonists of estrogen receptor alpha signaling (AID 588513; active = well fitted curve in the direction sought with a large enough effect in the signal ratio, with a control signal flat, not every such curve was filed as active; the % refers to the signal ratio; note: % is set by controls: 0 for no effect and ±100 for the full control effect)
Estrogen receptor (Homo sapiens), sequence (P03372 whole entry, looked up): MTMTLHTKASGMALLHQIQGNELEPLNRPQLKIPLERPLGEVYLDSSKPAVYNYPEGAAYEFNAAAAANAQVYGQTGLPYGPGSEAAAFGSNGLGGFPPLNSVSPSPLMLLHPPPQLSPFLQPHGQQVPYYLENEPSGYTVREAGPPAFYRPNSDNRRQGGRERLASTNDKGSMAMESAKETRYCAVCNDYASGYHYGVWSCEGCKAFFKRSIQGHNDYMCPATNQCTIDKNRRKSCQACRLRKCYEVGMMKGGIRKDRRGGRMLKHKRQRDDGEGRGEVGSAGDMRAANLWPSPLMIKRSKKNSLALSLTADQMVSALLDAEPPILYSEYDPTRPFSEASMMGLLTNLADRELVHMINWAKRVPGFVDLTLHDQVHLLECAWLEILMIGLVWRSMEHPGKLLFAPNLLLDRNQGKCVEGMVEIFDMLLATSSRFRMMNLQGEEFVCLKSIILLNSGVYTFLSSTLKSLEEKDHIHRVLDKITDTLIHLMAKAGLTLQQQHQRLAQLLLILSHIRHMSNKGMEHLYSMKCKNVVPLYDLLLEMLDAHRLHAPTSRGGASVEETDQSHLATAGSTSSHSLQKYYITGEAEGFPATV
In short: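 ER-alpha-UAS-bla GripTite HEK 293 cells in 2% charcoal/dextran-treated FBS medium; compounds titrated (1:2, duplicate), then stimulated with 0.5 nM 17-beta-estradiol for 18 h at 37C. CCF4 beta-lactamase fluorescence; Hill-fit IC50 and efficacy.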

[2] = target: Estrogen receptor (Homo sapiens) (UniProt P03372); experiment: qHTS assay for small molecule agonists of estrogen receptor alpha signaling (AID 588514); note: nearly all actives have a fitted effect of over 70% in size; note: potency is the fitted concentration of half-maximal effect;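 for activation: 0% = vehicle only and 100% = reference agonist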
In short: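 ER-alpha-UAS-bla GripTite HEK293 cells, 5000/well in 2% charcoal/dextran-stripped FBS medium, treated with compound titrations 18 h at 37 C. CCF4 beta-lactamase read by fluorescence after 2 h RT; normalised to 20 nM 17-beta-estradiol (100%) and DMSO (0%), Hill fit for EC50 and efficacy.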

[3] = qHTS assay for small molecule antagonists of peroxisome proliferator-activated receptor delta signaling (AID 588535); conditions: HEK293T PPARd-UAS-bla, beta-lactamase FRET ratio, 18 h; 460 nm channel;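 note: cells co-treated with a PPAR-delta agonist as stimulator during compound exposure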
In short: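 HEK293T PPAR-delta-UAS-bla cells, 4000/well, 2% charcoal/dextran FBS; 5 h 37 C; cpd titration; 18 h 37 C; CCF4 2 h RT; FI 460/530 nm; Hill fit → IC50, efficacy.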

[4] = target: Vitamin D3 receptor (Homo sapiens) (UniProt P11473); experiment: qHTS assay for small molecule antagonists of vitamin D receptor signaling (AID 588541);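 note: receptor activated by calcitriol during compound treatment; series mostly up to about 77 µM; % is set by controls: 0 for no effect and ±100 for the full control effect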
Vitamin D3 receptor (Homo sapiens), sequence (P11473 whole entry, looked up): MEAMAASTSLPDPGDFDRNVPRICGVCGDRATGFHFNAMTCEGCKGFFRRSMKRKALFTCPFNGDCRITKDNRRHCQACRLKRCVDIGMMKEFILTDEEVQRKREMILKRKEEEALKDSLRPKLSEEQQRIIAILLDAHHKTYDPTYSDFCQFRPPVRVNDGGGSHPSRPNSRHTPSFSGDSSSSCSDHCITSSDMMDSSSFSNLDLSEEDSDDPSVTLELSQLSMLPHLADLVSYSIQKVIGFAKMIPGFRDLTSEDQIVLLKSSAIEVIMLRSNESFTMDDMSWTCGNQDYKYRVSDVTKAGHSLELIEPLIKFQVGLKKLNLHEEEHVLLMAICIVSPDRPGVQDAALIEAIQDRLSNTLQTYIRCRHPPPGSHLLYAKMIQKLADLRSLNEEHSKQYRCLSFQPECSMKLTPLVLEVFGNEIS
In short: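 Antagonist-mode beta-lactamase reporter assay: HEK293T VDR-UAS-bla cells were exposed to titrated compound alongside 1-alpha,25-dihydroxyvitamin D3 at 3 nM final for 16 h. Values were normalized to the 50 nM agonist control and DMSO basal, with IC50 and efficacy from Hill equation fits.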

[5] = target: Vitamin D3 receptor (Homo sapiens) (UniProt P11473); experiment: qHTS assay for small molecule agonists of vitamin D receptor signaling (AID 588543);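 note: 0% = DMSO basal and 100% = reference agonist control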
In short: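 VDR-UAS-bla HEK293T cells, 2000/well, 2% charcoal-stripped FBS; compound titration 16 h at 37 C; CCF4 beta-lactamase ratio read. Normalized to 50 nM 1-alpha,25-dihydroxyvitamin D3 (100%) and DMSO; Hill fit gives EC50, efficacy.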

[6] = qHTS assay for small molecule agonists of retinoid X receptor alpha signaling (AID 588544); conditions: HEK293T RXRa-UAS-bla, beta-lactamase reporter, 18 h; 530 nm emission;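 for activation: 0% = DMSO basal wells and 100% = reference agonist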
[7] = target: Retinoic acid receptor RXR-alpha (Homo sapiens) (UniProt P19793); experiment: as above
Retinoic acid receptor RXR-alpha (Homo sapiens), sequence (P19793 whole entry, looked up): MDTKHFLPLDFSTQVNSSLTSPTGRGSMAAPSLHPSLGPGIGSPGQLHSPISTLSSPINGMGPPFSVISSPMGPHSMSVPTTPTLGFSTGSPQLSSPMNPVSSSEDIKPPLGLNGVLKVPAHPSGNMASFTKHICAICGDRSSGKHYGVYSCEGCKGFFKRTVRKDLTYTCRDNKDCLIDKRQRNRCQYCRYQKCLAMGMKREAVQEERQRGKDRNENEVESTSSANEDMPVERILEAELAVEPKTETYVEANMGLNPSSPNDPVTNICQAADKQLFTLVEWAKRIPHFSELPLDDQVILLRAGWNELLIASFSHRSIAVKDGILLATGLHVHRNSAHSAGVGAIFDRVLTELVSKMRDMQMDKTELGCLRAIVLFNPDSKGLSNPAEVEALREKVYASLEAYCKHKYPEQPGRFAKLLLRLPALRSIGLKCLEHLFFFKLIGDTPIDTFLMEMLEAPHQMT

[8] = target: Thyroid hormone receptor beta (Homo sapiens) (UniProt P10828); experiment: qHTS assay for small molecule agonists of thyroid hormone receptor beta signaling (AID 588545)
Thyroid hormone receptor beta (Homo sapiens), sequence (P10828 whole entry, looked up): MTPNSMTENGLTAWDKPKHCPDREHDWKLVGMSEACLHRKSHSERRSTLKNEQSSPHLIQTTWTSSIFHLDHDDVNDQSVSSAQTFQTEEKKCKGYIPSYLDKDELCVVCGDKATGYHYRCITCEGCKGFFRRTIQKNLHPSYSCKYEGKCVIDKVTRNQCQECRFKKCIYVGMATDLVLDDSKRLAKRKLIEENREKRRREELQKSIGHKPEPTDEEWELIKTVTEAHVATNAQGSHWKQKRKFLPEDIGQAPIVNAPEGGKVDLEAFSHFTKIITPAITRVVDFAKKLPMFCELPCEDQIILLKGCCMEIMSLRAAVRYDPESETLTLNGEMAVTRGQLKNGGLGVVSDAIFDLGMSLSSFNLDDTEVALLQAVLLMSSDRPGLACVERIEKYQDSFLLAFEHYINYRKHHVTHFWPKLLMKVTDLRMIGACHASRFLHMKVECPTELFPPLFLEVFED
In short: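 In this cell-based screen, titrated compounds act on HEK 293 cells held in medium with 2% charcoal/dextran FBS, NEAA and pyruvate for 18 hrs at 37 C. Responses are expressed relative to T3 (10 nM) as 100% and basal DMSO as 0%.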

[9] = qHTS assay for small molecule antagonists of retinoid X receptor alpha signaling (AID 588546; active = well fitted inhibition curve with a large enough effect in the signal ratio, with a control signal flat, not every such curve was filed as active; the % refers to the signal ratio;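 note: cells stimulated with 9-cis-retinoic acid as agonist; % is set by controls: 0 for no effect and ±100 for the full control effect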); conditions: HEK293T RXRa-UAS-bla, beta-lactamase ratio, antagonist mode; measured here: W530 green channel, cytotoxicity proxy
In short: (§1)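 Beta-lactamase reporter inhibition, read as CCF4 fluorescence ratio (ex 405, em 460/530 nm) after 2 h at RT. HEK293T UAS-bla cells, 2500/well, were stimulated with 9-cis-RA at 500 or 100 nM final alongside test compound for 18 h at 37 C.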

[10] = target: Retinoic acid receptor RXR-alpha (Homo sapiens) (UniProt P19793); experiment: as above; conditions: HEK293T RXRa-UAS-bla, beta-lactamase ratio, antagonist mode
In short: as §1

[11] = target: Thyroid hormone receptor beta (Homo sapiens) (UniProt P10828); experiment: qHTS assay for small molecule antagonists of thyroid hormone receptor beta signaling (AID 588547; active = well fitted inhibition curve with a large enough effect in the signal ratio, with a control signal flat, not every such curve was filed as active; the % refers to the signal ratio;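 note: cells stimulated with 0.4 nM T3 agonist during compound exposure; series mostly up to about 77 µM; % is set by controls: 0 for no effect and ±100 for the full control effect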); conditions: TR-UAS-bla HEK293, beta-lactamase ratio, antagonist mode, 18 h
In short: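 Inhibition of T3-driven (0.4nM final) beta-lactamase reporter activity was measured over 0.59 nM to 92 uM compound after 18 h at 37 C. The cells were GripTite HEK293 TR-UAS-bla in charcoal/dextran-stripped serum, with CCF4 ratio read-out and IC50 from Hill fits.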

[12] = qHTS assay for environmental chemicals that activate the Aryl hydrocarbon Receptor (AhR) signaling pathway (AID 651777; active = well fitted curve in the direction sought with a large enough effect; an effect the other way counts as inactive or inconclusive; note: % of control where 0% means no effect; nearly all actives have a fitted effect of over 15% in size); conditions: 1A2-DRE human hepatoma cells, luciferase, 24 h; activation: stronger effect = higher value
In short: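 Luminescence (One-Glo, 30 min, room temperature) reports AhR-driven luciferase in stably transfected human hepatoma cells bearing DRE and CYP1A2 promoter. Cells (1,200/well) were treated with compound for 24 hr at 37 C in qHTS format.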

[13] = qHTS assay for small molecule agonists of the antioxidant response element (ARE) signaling pathway measured by Nrf2-dependant transcriptional activity (AID 720636; active = well fitted curve in the direction sought with a large enough effect in the repeat runs; an effect the other way counts as inactive or inconclusive; note: % of control where 0% means no effect)
In short: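 Nrf2-dependent transcription read as ONE-Glo luciferase signal from ARE-luc HepG2 reporter cells after 16 hr compound treatment at 37 C, 5% CO2, in assay medium with 1% dialyzed FBS.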

[14] = qHTS assay for small molecule agonists of the antioxidant response element (ARE) signaling pathway measured by Nrf2-dependant transcriptional activity - cell viability counter screen (AID 720653; active = well fitted curve in the direction sought with a large enough effect in the repeat runs; an effect the other way counts as inactive or inconclusive; note: % is set by controls: 0 for no effect and ±100 for the full control effect); conditions: ARE-bla HepG2 viability, CellTiter-Glo ATP luminescence, 16 h; max response: stronger effect = lower value
In short: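 Cytotoxicity counter screen: intracellular ATP quantified by CellTiter-Glo luminescence in the same ARE-bla HepG2 plates, after 16 h compound exposure and a 2 h beta-lactamase substrate step.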

[15] = qHTS assay for cell viability of HEK293 cells (AID 743288; active = well fitted curve in the direction sought with a large enough effect; an effect the other way counts as inactive or inconclusive; note: % is set by controls: 0 for no effect and ±100 for the full control effect; nearly all actives have a fitted effect of over 50% in size); conditions: ATP luminescence (CellTiter-Glo), 18 h; max response: stronger effect = lower value
In short: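 Parental HEK293 cells, 2,000 per well, preincubated at least 5 h at 37 C, then exposed to compounds in DMSO for 18 h at 37 C. Viability by CellTiter-Glo ATP luminescence after 30 min at room temperature.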

[16] = qHTS assay for cell viability of the p53RE-bla HCT-116 cell line (AID 743292; active = well fitted curve in the direction sought with a large enough effect; an effect the other way counts as inactive or inconclusive; note: % is set by controls: 0 for no effect and ±100 for the full control effect; nearly all actives have a fitted effect of over 55% in size)
In short: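 ATP-based luminescent viability (CellTiter-Glo, 30 min RT) after 16 h compound treatment at 37 C of p53RE-bla HCT-116 cells, seeded at 4,000 cells/well and rested 5 h before dosing.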

[17] = target: Nuclear receptor subfamily 1 group I member 2 (Rattus norvegicus) (UniProt Q9R1A7); experiment: qHTS assay for small molecule activators of the rat pregnane X receptor (rPXR) signaling pathway (AID 651751; call rule not given here; note: 0% is about no effect); conditions: rPXR reporter cells, luciferase (One-Glo), 24 h
Nuclear receptor subfamily 1 group I member 2 (Rattus norvegicus), sequence (Q9R1A7 whole entry, looked up): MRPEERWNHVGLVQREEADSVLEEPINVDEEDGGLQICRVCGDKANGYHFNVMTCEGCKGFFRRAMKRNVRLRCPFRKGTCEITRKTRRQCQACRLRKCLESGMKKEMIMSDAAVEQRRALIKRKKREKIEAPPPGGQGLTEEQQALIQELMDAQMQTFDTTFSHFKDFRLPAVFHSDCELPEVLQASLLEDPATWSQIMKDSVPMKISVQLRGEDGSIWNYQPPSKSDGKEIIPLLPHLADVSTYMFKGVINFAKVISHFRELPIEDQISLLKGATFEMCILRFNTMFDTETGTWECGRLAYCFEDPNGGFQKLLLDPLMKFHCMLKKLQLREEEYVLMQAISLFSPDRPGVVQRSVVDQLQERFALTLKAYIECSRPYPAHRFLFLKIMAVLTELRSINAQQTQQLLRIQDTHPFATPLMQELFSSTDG

[18] = qHTS assay for small molecule activators of the nuclear factor-kappa B (NF-kB) signaling pathway (AID 651749; active = well fitted activation curve with a large enough effect in the signal ratio; the % refers to the signal ratio; note: series mostly up to about 77 µM; % of control where 0% means no effect); conditions: NF-kB-bla ME-180 cells, beta-lactamase FRET ratio, 16 h; activation: stronger effect = higher value
In short: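 Readout: beta-lactamase reporter driven by an NF-kB response element, detected fluorescently as loss of FRET. Cells were the ME-180 line, treated 16 hr at 37C with pin-transferred compound.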

[19] = target: Peroxisome proliferator-activated receptor alpha (Homo sapiens) (UniProt Q07869); experiment: qHTS assay for small molecule agonists of the peroxisome proliferator-activated receptor alpha (PPARalpha) signaling pathway (AID 651778; active = well fitted curve in the direction sought with a large enough effect; an effect the other way counts as inactive or inconclusive; note: % of control where 0% means no effect); conditions: PathHunter PPARalpha complementation, chemiluminescence, 6 h; max response: stronger effect = higher value
Peroxisome proliferator-activated receptor alpha (Homo sapiens), sequence (Q07869 whole entry, looked up): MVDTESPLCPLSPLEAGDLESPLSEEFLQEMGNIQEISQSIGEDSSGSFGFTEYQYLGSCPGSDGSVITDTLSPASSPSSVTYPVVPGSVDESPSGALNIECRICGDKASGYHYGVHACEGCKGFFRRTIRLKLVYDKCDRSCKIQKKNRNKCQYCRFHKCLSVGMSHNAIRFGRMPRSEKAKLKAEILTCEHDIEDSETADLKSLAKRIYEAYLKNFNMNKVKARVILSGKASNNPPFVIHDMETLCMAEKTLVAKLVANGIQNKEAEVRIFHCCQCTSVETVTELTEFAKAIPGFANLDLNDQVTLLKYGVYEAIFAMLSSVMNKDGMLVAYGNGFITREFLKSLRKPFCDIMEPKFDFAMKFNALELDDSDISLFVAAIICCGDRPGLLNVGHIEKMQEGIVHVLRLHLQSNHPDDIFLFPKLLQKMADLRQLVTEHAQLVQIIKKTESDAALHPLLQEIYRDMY
In short: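 Chemiluminescence from complemented enzyme reported PPARalpha activation in cells after 6 hr of compound treatment at 37 C. The detection reagent was incubated for 60 min at room temperature, and compounds were scored as agonists.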

[20] = qHTS assay for small molecule activators of the human pregnane X receptor (PXR) signaling pathway (AID 720659; call rule not given here; note: 0% is about no effect)

SMILES | Potency [1] | Potency [2] | max response [3] [%] | Potency [4] | outcome [5] | max response [6] [%] | Potency [7] | Potency [8] | max response [9] [%] | max response [10] | activity change % (negative = inhibition) [11] | activation [12] | Potency [13] | max response [14] | max response [15] | Potency [16] | max response [17] | activation [18] | max response [19] | outcome [20]
CC(=O)/C=C/C1C(C)=CCCC1(C)C (stereo not given) | inactive | inactive | -18.3 | inactive | inactive | 0.774 | inactive | inactive | 1.01 | -10.8% (inactive) | 5.94% (inactive) | 0.579% (inactive) | inactive | 1.13% (inactive) | -13.5% (inactive) | inactive | 8.79% (inactive) |  |  | 
C=C(C)C(=O)OCCOC(=O)C(=C)C | inactive | inactive | -2.87 | inactive | inactive | 0.328 | inactive |  | -22.3 | -2.81% (inactive) | 17.4% (inactive) | -1.11% (inactive) | inactive | -15.5% (inactive) | -1.71% (inactive) | inactive | -5.37% (inactive) | -0.69% (inactive) | -3.02% (inactive) | inactive
CCCCN(CCCC)CCCC | inactive | inactive | 31.3 | inactive |  | -9.25 | inactive | inactive | -19.1 | 2.35% (inactive) | -2.52% (inactive) | -2.43% (inactive) | inactive | -5.72% (inactive) | -10.1% (inactive) | inactive | -4.71% (inactive) | -1.19% (inactive) | 3.75% (inactive) | inactive
CCCCNS(=O)(=O)c1ccccc1 | inactive | inactive |  | inactive | inactive |  |  | inactive | -16.3 | 5.33% (inactive) | -5.57% (inactive) | 0.36% (inactive) | inactive | -8.48% (inactive) | -3.87% (inactive) | inactive | -0.0697% (inactive) | 0.692% (inactive) | 0.574% (inactive) | inactive
OCC(CO)(CO)COCC(CO)(CO)CO | inactive | inactive |  | inactive | inactive | -6.03 | inactive | inactive | -4.98 | -11.8% (inactive) | -4.48% (inactive) | 3.82% (inactive) | inactive | 3.18% (inactive) | -12.4% (inactive) | inactive | 3.21% (inactive) | -2.64% (inactive) | 0.242% (inactive) | 
NNS(=O)(=O)c1ccc(Oc2ccc(S(=O)(=O)NN)cc2)cc1 | inactive | 447 nM (active) | 18.7 | inactive | inactive | -6.27 | inactive | inactive | -11.5 | -7.05% (inactive) | -2.89% (inactive) | 0.263% (inactive) | inactive | -13.9% (inactive) | 0.11% (inactive) | inactive | 8.65% (inactive) | -1.01% (inactive) | -6% (inactive) | inactive
